Source: PubChem (National Center for Advancing Translational Sciences (NCATS))
Pf growth 96h: Primary qHTS for delayed death inhibitors of the malarial parasite plastid, 96 hour incubation; P. falciparum luciferase reporter growth, 96 h; Potency, µM (highest dose often 28.7 µM), for inactives: top-dose activity change, negative = inhibition, actives largely listed as inhibitors; hit rate 6.9% among 320,000; AID 504834, 2011; also: potency is read from the fitted curve at half-maximal effect; % is scaled to controls: 0 for no effect and ±100 for the full control effect
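Two-generation exposure (96 h) targets delayed-death phenotype. Reporter parasites carrying integrated firefly luciferase, in red cells at 2% hematocrit and 0.05% parasitemia final, kept at 37 C, 5% CO2; luminescence loss indicates inhibition.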
Cycloheximide cs: Cycloheximide Counterscreen for Small Molecule Inhibitors of Shiga Toxin; AID 2314, 2010; max response, %; hit rate 12% among 300,000; cell reporter, cycloheximide protein synthesis inhibition counterscreen; in the data active = max response mostly above about 13%, no sharp cut-off; inactive = mostly below about 14%; also: read at 38.3 µM for the half of the compounds with a filed dose; 0% is about no effect
Marburg entry inh: qHTS for inhibitors of binding or entry into cells for Marburg Virus; Marburg virus pseudotyped entry inhibition, cell reporter; Potency, µM (series often up to 37.8 µM), without a hit: top-dose activity change, negative = inhibition, actives largely listed as inhibitors; hit rate 1.8% among 300,000; calls by dose curve; tested in HEK293 cells; also: potency is read from the fitted curve at half-maximal effect; % is scaled to controls: 0 for no effect and ±100 for the full control effect
Pf growth 48h: Primary qHTS for delayed death inhibitors of the malarial parasite plastid, 48 hour incubation; P. falciparum luciferase growth in erythrocytes, 48 h; Potency, µM (highest dose often 28.7 µM), for the others: top-dose activity change, negative = inhibition, actives largely listed as inhibitors; hit rate 5.9% among 310,000; also: potency is read from the fitted curve at half-maximal effect; % is scaled to controls: 0 for no effect and ±100 for the full control effect
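Luminescence readout; reporter = integrated firefly luciferase in P. falciparum. RBC culture at 2% hematocrit, 0.1% parasitemia final, 37 C/5% CO2; decreased signal taken as growth inhibition.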
Lassa entry inh: qHTS for Inhibitors of binding or entry into cells for Lassa Virus; Lassa virus pseudotype entry inhibition, cell reporter; Potency, µM (titrated, usually from 37.9 µM), for the others: at the top dose activity change, negative = inhibition, usual class: inhibitors; hit rate 1.2% among 300,000; AID 540256, 2011; calls by dose curve; tested in HEK293 cells; also: potency is read from the fitted curve at half-maximal effect; % is scaled to controls: 0 for no effect and ±100 for the full control effect; nearly all actives have a fitted effect of over 50% in size
Shiga inhibitor: A qHTS for Small Molecule Inhibitors of Shiga Toxin. Vero cells, Shiga toxin protein synthesis inhibition reporter. inhibition, % at 38.7 µM. hit rate 9.2% among 290,000. AID 2315, 2010; in the data active = inhibition mostly above about 28%, no sharp cut-off; inactive = mostly below about 43%; also: 0% is about no effect
Numbers without * were called inactive; ? = inconclusive; . = no result given; ! = a repeat was not active; [ ] = remark or other dose. Shown are actives, neighbours in structure and some others; about 19% of the full set was active somewhere. Unless noted, calls follow the shape of the dose curve; as a rule, active = well fitted inhibition curve with a large enough effect; inconclusive = small, poorly fitted or top-dose-only effect, or another doubt; inactive = no such curve, though single readings can be large or run the other way.

SMILES	Pf growth 96h	Cycloheximide cs	Marburg entry inh	Pf growth 48h	Lassa entry inh	Shiga inhibitor
CCCN(CCC)S(=O)(=O)c1ccc(NC(=O)COc2ccccc2)cc1	9.3µM*	-4	?	.	-26%	-14
COc1ccc(-c2cc(C(=O)N3CCCc4ccccc43)no2)cc1	71%	44*	-5%	-15%	-2%	94*
O=C(Cc1ncc(C(F)(F)F)cc1Cl)N1CCN(c2ccccn2)CC1	18%	-2	?	19%	4%	-4
Clc1ccc(C(c2ccc(Cl)cc2)n2cc[n+](CC(OCc3ccc(Cl)cc3Cl)c3ccc(Cl)cc3Cl)c2)cc1 (stereo not drawn)	?	.	13µM*	?	.	.
CC(C)NC(=O)COc1coc(CN2CCN(c3cccc(Cl)c3)CC2)cc1=O	12µM*	-3	.	2%	.	-7
O=c1[nH]cnc2scc(-c3ccc(Br)cc3)c12	?	11	-27%[46.1 µM]	29%	0%[46.1 µM]	25
COc1ccc(-c2ccc(C(=O)C3CC3)cc2)cc1	200%	16*	?	-23%[0.00184 µM]	?	65*
COCCN(C(=S)Nc1cccc(OC)c1)C(C)c1cccs1 (stereo not drawn)	100%	15*	?	-1%	6%	9
CC(=O)Cc1nsc(NC(=O)c2cccc(F)c2)n1	?	41*	.	105%	.	72*
C=CCn1c(Cc2csc(N)n2)nnc1SCC(=O)Nc1ccccc1C(F)(F)F	?	1	5%	.	37%[14.3 µM]	-10
CC(C)C(=O)Nc1ccc(NC(=O)c2cccs2)cn1	0%	50*	13%[46.1 µM]	127%	11%	114*
COc1cc(CNCCc2ccc(S(N)(=O)=O)cc2)ccc1OCC(=O)N1CCCCC1	4.1µM*	-3	-24%	5%	?	-12
Oc1c(Cl)cc(CN2CCCCC2)c2cccnc12	1%	-1	.	3.7µM*	.	-6
O=C(Nc1ccccc1)N1CC2CC(C1)c1cccc(=O)n1C2 (stereo not drawn)	-4%	8	.	13%	.	-8
CSc1ncc(S(=O)(=O)c2ccccc2)c(=O)[nH]1	26%	3	?	-3%	7%	11
CC(C)C(=O)N1CCN(c2ccc(NC(=O)c3cccs3)cc2)CC1	104%	-3	-2%[46.1 µM]	?	-1%	-5
Cc1cc(C(=O)N/N=C/c2cn[nH]c2-c2ccccc2)cs1	?	9	19%	-8%	3%	15
O=C(Cc1ccccc1)NCC1CCCO1 (stereo not drawn)	-36%	-2	0%	.	1%	-12
CCOC(=O)c1c(C)c(C(=O)NCCOC)c(C)n1CC	90%	6	1%	6%	2%	-9
CCOC(=O)c1sc(NC(=O)c2cccc(S(=O)(=O)N3CCN(C)CC3)c2)cc1C	-9%	31	?	2.3µM*	2%	17
CSc1ccc(C(=O)C2CCCN(C(=O)c3ccc4c(c3)OCO4)C2)cc1 (stereo not drawn)	41%	-3	.	5%	.	-7
COC(=O)C1=C(NC(=O)c2cccc(OC)c2)CCS1	4.1µM*	-2	-5%	20%	-7%	-4
CCN(CC)S(=O)(=O)c1cc(C(=O)OCC(=O)Nc2cccc(S(=O)(=O)N(C)C)c2)ccc1F	?	7	0%[46.1 µM]	-8%	14%[46.1 µM]	-13
CC(Oc1cccc(Cl)c1)C(=O)Nc1ccncc1 (stereo not drawn)	5%	-1	.	?	.	-4
Cc1ccc(S(=O)(=O)NC(CC(C)C)C(=O)N2CCN(C/C=C/c3ccccc3)CC2)cc1 (stereo not drawn)	?	.	.	8.3µM*	.	.
SMILES	Pf growth 96h	Cycloheximide cs	Marburg entry inh	Pf growth 48h	Lassa entry inh	Shiga inhibitor
CCOC(=O)CC(=O)CSc1nc(-c2ccc3c(c2)OCO3)cc(C(F)(F)F)c1C#N	?	-1	-19%	?	-18%	-10
CCCNC(=O)c1ccccc1NC(=O)c1ccccc1N(C)S(C)(=O)=O	9%	1	-9%[46.1 µM]	-1%	3%	3
O=C(C1CCC1)N1CCN(c2ccc(Cl)cc2)CC1	7.4µM*	12*	13%	4%	26%	14
COc1ccc(N(C)S(=O)(=O)c2cccc(C(=O)N3CCN(Cc4ccc5c(c4)OCO5)CC3)c2)cc1	13µM*	.	?	?	?	.
Brc1ccc(C2=NC(Cc3ccccc3)CO2)cc1 (stereo not drawn)	116%	52*	37%	140%	?	77*
CC(C)CC(c1nnnn1C1CCCCC1)N1CCN(C(=O)c2ccco2)CC1 (stereo not drawn)	?	-3	-7%[46.1 µM]	?	.	-7
c1ccc2c(c1)-c1cccc3cncc-2c13	.	.	-7%	.	26%	.
COc1cccc(OC)c1C(=O)Nc1ccc2nc(C)c(C)nc2c1	?	9	.	18%	.	15
CCS(=O)(=O)NCCc1cc2c(OC)ccc(OC)c2[nH]c1=O	2.1µM*	-2	-9%	-24%	18%	-5
O=[N+]([O-])c1ccc(Nc2ccc(F)cc2)cc1	8%	-3	.	-6%	.	5
O=C(NC1CCS(=O)(=O)C1)N1CCCCC1 (stereo not drawn)	4.1µM*	-3	?	.	1%	-12
CCC(C)c1ccc(NC(=O)c2cccs2)cc1 (stereo not drawn)	?	30*	?	.	?	59*
Cc1ccc(C)c(NC(=O)c2cc(-c3ccccc3O)n[nH]2)c1	?	29*	?	?	1%[46.1 µM]	59*
COc1cccc(C2=NOC(C(=O)N3CCC4(CC3)OCCO4)C2)c1 (stereo not drawn)	14%	52*	1%	46%	-5%	97*
O=C(CCN1C(=O)C2C3C=CC(C3)C2C1=O)Nc1ccccc1 (stereo not drawn)	5%	-1	2%	0%	17%	4
C=CC(C)N1C(=O)S/C(=C\c2ccc(N3CCOCC3)cc2C)C1=O (stereo not drawn)	?	17*	?	13%	11%	-8
O=S(=O)(NC1CCC(CNS(=O)(=O)c2c(F)cccc2F)CC1)c1ccc2c(c1)OCCO2 (stereo not drawn)	0%	.	.	-24%	.	.
COCCNc1nnc(SCC(=O)NC(=O)c2ccccc2OC)s1	36%	9	-7%	16%	6%	-17
Cc1ccc(S(=O)(=O)N2CC=C(c3ccc(F)cc3)CC2)cc1	0%	-1	?	-11%	-2%	-3
O=C(c1ccc(Cl)c(S(=O)(=O)N2CCCCC2)c1)N1CCCC1	15%	1	-15%	-15%	1%	-11
CCc1ccc(NC2=NCC(=O)N2Cc2ccc3c(c2)OCO3)cc1	9.3µM*	-2	6%	0%	-17%	-3
